Several values for one entry are separate records, joined by “and”; a condition that tells them apart may be missing. Equal entries are not always repeated. Inconclusive results are not listed. Some compounds were tested as several samples or in several runs, with calls that do not always agree. Activity calls are given as the source filed them. Calls follow the shape of the dose curve; as a rule, active = well fitted curve in the direction sought with a large enough effect; inconclusive = small, poorly fitted or top-dose-only effect, or another doubt; inactive = no such curve, though single readings can be large; an effect the other way counts as inactive or inconclusive.
How the values were obtained:
[1] = Viability qHTS for spleen associated tyrosine kinase inhibitor (SYKi) naive MV4-11 cells (AID 1963823); also: nearly all actives have a fitted effect of over 40% in size
Procedure, shortened: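 SYK inhibitor-naive MV4-11 cells, 500 per well, exposed to compounds for 72 hr at 37 C, 5% CO2. Viability read as CellTiter-Glo luminescence after 10 min at room temperature.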

[2] = Viability qHTS for spleen associated tyrosine kinase inhibitor (SYKi) drug resistant MV4-11 cells (AID 1963824); also: nearly all actives have a fitted effect of over 35% in size
Procedure, shortened: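 SYK inhibitor-resistant MV4-11 AML cells, 500 per well, added to predispensed compounds and incubated 72 hr at 37 C, 5% CO2. Viability measured by CellTiter-Glo luminescence after 10 min at room temperature.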

[3] = Quantitative highthroughput screen to assess conditional lethalithy of NOMO1 cells grown in RPMI1640 with untreated serum (RPMI+s) (AID 1963876); also: nearly all actives have a fitted effect of over 35% in size;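 as to Viability: 100% = DMSO wells and 0% = empty wells without cells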
Procedure, shortened: (§1)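 Each medium arm—HPLM with 10% dialyzed FBS, or RPMI1640 with 5 mM glucose and 10% untreated or dialyzed FBS—was screened against an 11-point, 3-fold compound titration for 48 h at 37 °C, with CellTiter-Glo luminescence as endpoint.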

[4] = Quantitative highthroughput screen to assess conditional lethalithy of NOMO1 cells grown in RPMI1640 with dialyzed fetal bovine serum (RPMI+ds) (AID 1963877); also: nearly all actives have a fitted effect of over 30% in size;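 as to Viability: series mostly up to about 46 µM; 100% = DMSO control wells and 0% = empty wells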
Procedure, shortened: as §1

[5] = Quantitative highthroughput screen to assess conditional lethalithy of NOMO1 cells grown in Human Plasma-Like Medium with dialyzed fetal bovine serum (HPLM+ds) (AID 1963878); also: nearly all actives have a fitted effect of over 35% in size;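 as to Viability: 100% = DMSO wells and 0% = empty wells on each plate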
Procedure, shortened: as §1

[6] = Quantitative highthroughput screen to assess conditional lethalithy of P12 Ichikawa cells grown in Human Plasma-Like Medium with dialyzed fetal bovine serum (HPLM+ds) (AID 1963879); details: Potency: viability; also: nearly all actives have a fitted effect of over 35% in size; as to Viability: series mostly up to about 46 µM
Procedure, shortened: as §1

[7] = Quantitative highthroughput screen to assess conditional lethalithy of P12 Ichikawa cells grown in RPMI1640 with dialyzed fetal bovine serum (RPMI+ds) (AID 1963880); details: Potency: P12-Ichikawa viability; also: nearly all actives have a fitted effect of over 35% in size;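 as to Viability: 100% = DMSO wells and 0% = empty wells on each plate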
Procedure, shortened: as §1

[8] = Quantitative highthroughput screen to assess conditional lethalithy of P12 Ichikawa cells grown in RPMI1640 with untreated serum (RPMI+s) (AID 1963881); details: Potency: viability; also: nearly all actives have a fitted effect of over 35% in size;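 as to Viability: series mostly up to about 46 µM; 100% = DMSO wells and 0% = empty wells without cells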
Procedure, shortened: as §1

[9] = Quantitative highthroughput screen to assess conditional lethalithy of SEM cells grown in Human Plasma-Like Medium with dialyzed fetal bovine serum (HPLM+ds) (AID 1963882); also: nearly all actives have a fitted effect of over 35% in size; as to Viability: series mostly up to about 46 µM
Procedure, shortened: as §1

[10] = Quantitative highthroughput screen to assess conditional lethalithy of SEM cells grown in RPMI1640 with unreated serum (RPMI+s) (AID 1963883); also: nearly all actives have a fitted effect of over 35% in size;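 as to Viability: 100% = DMSO wells and 0% = empty wells without cells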
Procedure, shortened: as §1

[11] = Quantitative highthroughput screen to assess conditional lethalithy of SEM cells grown in RPMI1640 with dialyzed fetal bovine serum (RPMI+ds) (AID 1963884); also: nearly all actives have a fitted effect of over 35% in size;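 as to Viability: series mostly up to about 46 µM; 100% = DMSO control wells and 0% = empty wells without cells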
Procedure, shortened: as §1

[12] = Cellular viability qHTS for adrenocortical cancer (ACC) cell line NCI-H295R (AID 1963990); also: nearly all actives have a fitted effect of over 60% in size
Procedure, shortened: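 CellTiter-Glo ATP luminescence, read 48 h after compound addition, measured viability of NCI-H295R adrenocortical cells grown serum-free with ITS. Final concentrations spanned up to 46 uM. Data normalized to DMSO and doxorubicin, fitted for IC50 and maximal response.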

[13] = Cellular viability qHTS for adrenocortical cancer (ACC) cell line SW-13 (AID 1963989); details: SW-13 ACC cells viability, CellTiter-Glo, 48 h; activity (max response): stronger effect = lower value; also: nearly all actives have a fitted effect of over 65% in size;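 as to activity (max response): cells grown in serum-free medium with ITS supplement; % is scaled to controls: 0 for no effect and ±100 for the full control effect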
Procedure, shortened: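 Viability was read as CellTiter-Glo luminescence after 48 h compound treatment (up to 46 uM final) of SW-13 cells grown serum-free; titration curves were fit with a four-parameter logistic model to give IC50 and efficacy.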
Potency is read from the fitted curve at half-maximal effect.

Cc1nc(N)ncc1-c1nc(N2CCOCC2)c2sc(C(C)(C)O)cc2n1
active: Potency [1] 2.59 µM and 3.32 µM | Potency [2] 3.66 µM and 5.9 µM | Potency [3] 209 nM | Potency [4] 0.332 µM | Potency [5] 37.2 nM | Potency [6] 0.0833 µM | Potency [7] 0.372 µM | Potency [8] 0.372 µM | Potency [9] 148 nM | Potency [10] 33.2 nM | Potency [11] 74.3 nM | Potency [12] 2.24 µM

CN(CCOc1ccc(NS(C)(=O)=O)cc1)CCc1ccc(NS(C)(=O)=O)cc1
inactive: Potency [1] | Potency [2] | Potency [3] | Potency [4] | Potency [5] | Potency [6] | Potency [7] | Potency [8] | Potency [9] | Potency [10] | activity (max response) [13] 0.645% and 1.15% | Potency [12]

CCOC(=O)C(C)Oc1cccc2c(=O)n(CC(=O)Nc3ccc4c(c3)OCCO4)ccc12 (centres undefined)
inactive: Potency [3] | Potency [4] | Potency [5] | Potency [6] | Potency [7] | Potency [8] | Potency [9] | Potency [10] | Potency [11] | activity (max response) [13] 14.3% | Potency [12]
active: Potency [1] 1.48 µM | Potency [2] 934 nM

N[C@@H](Cc1cc(I)c(Oc2cc(I)c(O)c(I)c2)c(I)c1)C(=O)O
inactive and 1.61 µM (active): Potency [2]
inactive: Potency [1] | Potency [3] | Potency [4] | Potency [5] | Potency [6] | Potency [7] | Potency [8] | Potency [9] | activity (max response) [13] 3.69% and -6.52% | Potency [12]

CC(C)C[C@H](NC(=O)CNC(=O)c1cc(Cl)ccc1Cl)B1OC(=O)CC(CC(=O)O)(C(=O)O)O1 (some centres undefined)
active: Potency [1] 0.148 µM | Potency [2] 118 nM | Potency [3] 372 nM | Potency [4] 0.418 µM | Potency [5] 372 nM | Potency [6] 0.332 µM | Potency [7] 0.296 µM | Potency [8] 0.296 µM | Potency [9] 118 nM | Potency [11] 118 nM | Potency [12] 0.355 µM

COc1ccc(F)c(F)c1C(=O)c1cnc(NC2CCN(S(C)(=O)=O)CC2)nc1N
active: Potency [1] 0.651 µM | Potency [2] 580 nM and 742 nM | Potency [3] 4690 nM | Potency [4] 6.62 µM | Potency [5] 4180 nM | Potency [6] 20.9 µM | Potency [7] 11.8 µM | Potency [8] 11.8 µM | Potency [9] 4690 nM | Potency [11] 5900 nM | Potency [12] 3.16 µM

O[C@@H](COc1cccc2ncccc12)CN1CCN(C2c3ccccc3[C@@H]3[C@H](c4ccccc42)C3(F)F)CC1 (some centres undefined)
active: Potency [1] 5.9 µM and 9.2 µM | Potency [2] 6.61 µM and 9.2 µM | Potency [13] 20.6 µM | Potency [12] 3.55 µM
inactive: Potency [3] | Potency [4] | Potency [5] | Potency [6] | Potency [7] | Potency [8] | Potency [9] | Potency [11]

O=c1cc(O)c(Cl)c[nH]1
active: Potency [3] 7430 nM | Potency [4] 8.33 µM | Potency [5] 5260 nM | Potency [6] 7.43 µM | Potency [7] 14.8 µM | Potency [8] 8.33 µM
inactive: Potency [1] | Potency [2] | activity (max response) [13] 20.2% | Potency [12]

C[C@H](CCC(=O)O)[C@H]1CCC2C3C[C@H](O)[C@@H]4C[C@H](O)CC[C@]4(C)C3CC[C@@]21C (some centres undefined)
inactive: Potency [1] | Potency [2] | Potency [3] | Potency [4] | Potency [5] | Potency [6] | Potency [7] | Potency [8] | activity (max response) [13] 1.86% | Potency [12]

CCCCN(CCCC)CCC(O)c1cc2c(Cl)cc(Cl)cc2c2cc(C(F)(F)F)ccc12 (centres undefined)
inactive: Potency [3] | Potency [4] | Potency [5] | Potency [6] | Potency [7] | Potency [9]
active: Potency [1] 10.6 µM | Potency [2] 8410 nM | Potency [8] 13.2 µM | Potency [13] 5.8 µM | Potency [12] 5.8 µM

COc1ncc(-c2ccc3c(Nc4cc(Oc5cc(F)cc(F)c5)cc(C(=O)O)c4)c(S(=O)(=O)NC4CC4)cnc3c2)c(OC)n1
inactive: Potency [1] | Potency [2] | Potency [3] | Potency [4] | Potency [5] | Potency [6] | Potency [7] | Potency [8] | Potency [10] | Potency [11] | Potency [12]

C[Se]CCC(N)C(=O)O (centres undefined)
inactive: Potency [1] | Potency [2] | Potency [3] | Potency [4] | Potency [5] | Potency [6] | Potency [7] | Potency [8] | activity (max response) [13] -4.29% | Potency [12]

CC(C)(C)c1cc(C(C)(C)C)c(NC(=O)c2c[nH]c3ccccc3c2=O)cc1O
active: Potency [1] 11.8 µM | Potency [2] 7420 nM | Potency [13] 6.31 µM | Potency [12] 7.08 µM
inactive: Potency [3] | Potency [4] | Potency [5] | Potency [6] | Potency [7] | Potency [8] | Potency [10] | Potency [11]

N#Cc1c(O)c2c(-c3ccc(-c4ccccc4O)cc3)csc2[nH]c1=O
inactive: Potency [1] | Potency [2] | Potency [3] | Potency [4] | Potency [5] | Potency [6] | Potency [7] | Potency [8] | Potency [10] | Potency [11] | activity (max response) [13] 4.91% | Potency [12]

CNCc1ccc(-c2[nH]c3cc(F)cc4c3c2CCNC4=O)cc1
inactive: Potency [3] | Potency [4] | Potency [5] | Potency [6] | Potency [7] | Potency [8] | Potency [9] | Potency [11] | Potency [12]
active: Potency [1] 13 µM and 16.6 µM | Potency [2] 20.6 µM and 14.8 µM
